Measurements reported in PubChem BioAssay (NCI).
Where “and” joins values, the source holds several entries; their conditions need not be identical. Equal entries are not always repeated. The panel holds about 83,000 compounds, 20% with a hit somewhere; the sample as a whole holds those more often.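 Cells were grown in 96-well plates and exposed to the test compound at a single concentration for 48 hours; results are reported as percent growth, with values below 10 considered active.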 Calls of active or inactive are those of the source.

What was measured:
Experiment in all cases: NCI-60 one-dose screen, 48 h (100 = growth as untreated, 0 = no growth, -100 = all killed)
SR leukemia = conditions: 10 µM unless noted
RPMI-8226 leukemia = conditions: 10 µM unless noted
OVCAR-8 ovarian = conditions: 10 µM unless noted
OVCAR-4 ovarian = conditions: 10 µM unless noted
SK-OV-3 ovarian = conditions: 10 µM unless noted
IGROV1 ovarian = conditions: 10 µM unless noted
OVCAR-3 ovarian = conditions: 10 µM unless noted
HS 578T breast = conditions: 10 µM unless noted
NCI/ADR-RES ovarian = conditions: 10 µM unless noted
T-47D breast = conditions: 10 µM unless noted
BT-549 breast = conditions: 10 µM unless noted
MDA-MB-435 melanoma = conditions: 10 µM unless noted
SW-620 colon = conditions: 10 µM unless noted
MCF7 breast = test system: MCF7 breast
HCT-116 colon = conditions: 10 µM unless noted
HCC-2998 colon = conditions: 10 µM unless noted
KM12 colon = conditions: 10 µM unless noted
OVCAR-5 ovarian = conditions: 10 µM unless noted

Measured: growth

COc1cccc(-c2cc(-c3cccs3)c(C#N)c(=O)[nH]2)c1
inactive: SR leukemia 105% | RPMI-8226 leukemia 98.3% | OVCAR-8 ovarian 100% | OVCAR-4 ovarian 104% | SK-OV-3 ovarian 113% | IGROV1 ovarian 108% | OVCAR-3 ovarian 109% | HS 578T breast 96.4% | NCI/ADR-RES ovarian 116% | T-47D breast 93.3% | BT-549 breast 113% | MDA-MB-435 melanoma 103% | SW-620 colon 105% | MCF7 breast; 10 µM unless noted 94.2% | HCT-116 colon 101% | HCC-2998 colon 125% | KM12 colon 101%

CCOc1cc(/C=N\NC(=O)C[N+](C)(C)C)ccc1O
inactive: SR leukemia 14.3% | RPMI-8226 leukemia 94% | OVCAR-8 ovarian 113% | OVCAR-5 ovarian 101% | SK-OV-3 ovarian 105% | IGROV1 ovarian 118% | OVCAR-3 ovarian 116% | HS 578T breast 117% | NCI/ADR-RES ovarian 103% | T-47D breast 94.1% | BT-549 breast 117% | MDA-MB-435 melanoma 109% | MCF7 breast; 10 µM unless noted 105% | HCT-116 colon 111% | HCC-2998 colon 104% | KM12 colon 109%

S=C(Nc1ccc(Cl)cc1)Nc1ccc(Cl)cc1 (tested in a mixture with another compound)
active: SR leukemia 5.29% | RPMI-8226 leukemia 9.87% | OVCAR-8 ovarian 1.13% | SK-OV-3 ovarian -0.571% | OVCAR-3 ovarian 5.45% | MDA-MB-435 melanoma 3.6% | MCF7 breast; 10 µM unless noted 7.15% | HCT-116 colon 0.154% | KM12 colon 3.43%
inactive: OVCAR-4 ovarian 10.5% | IGROV1 ovarian 16.2% | HS 578T breast 17.4% | T-47D breast 11.6% | BT-549 breast 12.8% | SW-620 colon 11.8% | HCC-2998 colon 17.8%

CCOC(=O)N1C2CCC(C2)N1C(=O)OCC
inactive: SR leukemia 101% | RPMI-8226 leukemia 101% | OVCAR-8 ovarian 101% | OVCAR-4 ovarian 95.3% | SK-OV-3 ovarian 104% | IGROV1 ovarian 108% | OVCAR-3 ovarian 113% | HS 578T breast 111% | NCI/ADR-RES ovarian 108% | T-47D breast 108% | BT-549 breast 101% | MDA-MB-435 melanoma 113% | SW-620 colon 105% | MCF7 breast; 10 µM unless noted 90.1% | HCT-116 colon 103% | HCC-2998 colon 104% | KM12 colon 112%

O=C(CCl)N1c2ccccc2Oc2ccc3ccccc3c21
active: SR leukemia 9.32% | RPMI-8226 leukemia -24.7% | OVCAR-8 ovarian -35.5% | IGROV1 ovarian -70.2% | OVCAR-3 ovarian -95.1% | HS 578T breast -12.6% | NCI/ADR-RES ovarian -11.9% | T-47D breast -62.5% | BT-549 breast -67.3% | MDA-MB-435 melanoma -22.4% | SW-620 colon -81.2% | HCT-116 colon -98.8%
inactive: OVCAR-5 ovarian 22.4% | SK-OV-3 ovarian 30.7% | MCF7 breast; 10 µM unless noted 10.4% | HCC-2998 colon 103% | KM12 colon 17.3%

c1ccc2c(N=NSc3ncnc4nc[nH]c34)c3ccccc3nc2c1
inactive: HS 578T breast 53.6% | BT-549 breast 27.9%
active: SR leukemia -28.1% | RPMI-8226 leukemia -1.28% | OVCAR-8 ovarian -25.7% | OVCAR-5 ovarian -9.11% | SK-OV-3 ovarian -14.2% | IGROV1 ovarian 6.28% | OVCAR-3 ovarian 5.13% | NCI/ADR-RES ovarian -33.4% | T-47D breast -23.7% | MDA-MB-435 melanoma 5.09% | SW-620 colon -27.6% | MCF7 breast; 10 µM unless noted -27.7% | HCT-116 colon -33.7% | HCC-2998 colon 6.89% | KM12 colon 9.38%

NNC(=O)CSc1nc2scc(-c3ccccc3)c2c(=O)n1-c1ccccc1
inactive: SR leukemia 83% | RPMI-8226 leukemia 109% | OVCAR-8 ovarian 123% | OVCAR-4 ovarian 92.8% | SK-OV-3 ovarian 120% | IGROV1 ovarian 102% | OVCAR-3 ovarian 99.5% | HS 578T breast 89.2% | NCI/ADR-RES ovarian 103% | T-47D breast 104% | BT-549 breast 131% | MDA-MB-435 melanoma 121% | SW-620 colon 112% | MCF7 breast; 10 µM unless noted 97.8% | HCT-116 colon 91.9% | HCC-2998 colon 84.2% | KM12 colon 108%

O=C(O)c1cc2cc(OCc3ccccc3)ccc2[nH]1
inactive: SR leukemia 104% | RPMI-8226 leukemia 94.3% | OVCAR-8 ovarian 87.9% | OVCAR-4 ovarian 97.5% | SK-OV-3 ovarian 94.7% | IGROV1 ovarian 110% | OVCAR-3 ovarian 102% | HS 578T breast 97.1% | NCI/ADR-RES ovarian 109% | T-47D breast 101% | BT-549 breast 84.9% | MDA-MB-435 melanoma 111% | MCF7 breast; 10 µM unless noted 62.4% | HCT-116 colon 100% | HCC-2998 colon 104% | KM12 colon 96.8%

Oc1ccc(-c2nnc3c4[nH]ccc4ncn23)cc1
inactive: SR leukemia 82.4% | RPMI-8226 leukemia 97.7% | OVCAR-8 ovarian 99.6% | OVCAR-4 ovarian 102% | SK-OV-3 ovarian 99.7% | IGROV1 ovarian 84% | OVCAR-3 ovarian 107% | HS 578T breast 95% | T-47D breast 93.4% | BT-549 breast 89.2% | MDA-MB-435 melanoma 97.5% | SW-620 colon 108% | MCF7 breast; 10 µM unless noted 92.1% | HCT-116 colon 88.8% | HCC-2998 colon 105% | KM12 colon 104%

COc1ccc([C@H]2c3[nH]c4ccccc4c3C[C@H]3C(=O)N(CCCCCCC(=O)NO)CC(=O)N23)cc1
inactive: SR leukemia 16.5% | OVCAR-8 ovarian 30.3% | OVCAR-4 ovarian 54.3% | SK-OV-3 ovarian 55.3% | IGROV1 ovarian 34.3% | OVCAR-3 ovarian 33.9% | HS 578T breast 47.7% | NCI/ADR-RES ovarian 58.4% | BT-549 breast 62.4% | MDA-MB-435 melanoma 24.6% | MCF7 breast; 10 µM unless noted 29.9% | HCT-116 colon 10.4% | KM12 colon 49.8%
active: RPMI-8226 leukemia -9.73% | T-47D breast 7.57% | SW-620 colon 4% | HCC-2998 colon 6.81%

CS(=O)(=O)c1ccc(C(=O)N/N=C/c2ccc3c(c2)OCO3)cc1
inactive: SR leukemia 110% | RPMI-8226 leukemia 102% | OVCAR-8 ovarian 93.8% | OVCAR-4 ovarian 109% | SK-OV-3 ovarian 107% | IGROV1 ovarian 113% | OVCAR-3 ovarian 99.4% | HS 578T breast 100% | NCI/ADR-RES ovarian 110% | T-47D breast 97.3% | BT-549 breast 109% | MDA-MB-435 melanoma 102% | SW-620 colon 105% | MCF7 breast; 10 µM unless noted 95% | HCT-116 colon 98.1% | HCC-2998 colon 93% | KM12 colon 95.9%

COc1cc(OC)cc(-c2ccc(-c3ccc(C(=N)N)s3)s2)c1
active: SR leukemia -47.3% | RPMI-8226 leukemia -62.9% | OVCAR-8 ovarian -58.8% | OVCAR-5 ovarian -81% | SK-OV-3 ovarian -92.4% | IGROV1 ovarian -67.2% | OVCAR-3 ovarian -42.9% | HS 578T breast -40.4% | NCI/ADR-RES ovarian -58% | T-47D breast -70.2% | MDA-MB-435 melanoma -81.9% | SW-620 colon -69.2% | MCF7 breast; 10 µM unless noted -72.8% | HCT-116 colon -73.5% | HCC-2998 colon -71.7% | KM12 colon -73.3%

COc1cc2c(c(OC)c1O)C(=O)C(OC)C(c1ccc(O)c(O)c1)O2 (centres undefined)
inactive: SR leukemia 10.8% | OVCAR-8 ovarian 17.1% | OVCAR-4 ovarian 37.8% | SK-OV-3 ovarian 46.5% | IGROV1 ovarian 14.1% | HS 578T breast 24.7% | NCI/ADR-RES ovarian 16.6% | T-47D breast 50.3% | SW-620 colon 22.6% | MCF7 breast; 10 µM unless noted 11% | HCC-2998 colon 20.1%
active: RPMI-8226 leukemia -19.3% | OVCAR-3 ovarian -24% | BT-549 breast -14.6% | MDA-MB-435 melanoma -23.8% | HCT-116 colon 3.39% | KM12 colon 8.81%

NC(N)=NC1CCCCC1
inactive: SR leukemia 92.6% | RPMI-8226 leukemia 85.6% | OVCAR-5 ovarian 109% | SK-OV-3 ovarian 107% | IGROV1 ovarian 107% | HS 578T breast 107% | NCI/ADR-RES ovarian 98% | T-47D breast 103% | BT-549 breast 105% | MDA-MB-435 melanoma 104% | SW-620 colon 100% | MCF7 breast; 10 µM unless noted 96.4% | HCT-116 colon 98.6%
active: OVCAR-3 ovarian -50.3% | KM12 colon -69%

CCOCCNc1ccc(S(=O)(=O)c2ccc(N)cc2)cc1N
inactive: SR leukemia 115% | RPMI-8226 leukemia 92.9% | OVCAR-5 ovarian 103% | OVCAR-4 ovarian 100% | SK-OV-3 ovarian 105% | IGROV1 ovarian 114% | OVCAR-3 ovarian 100% | HS 578T breast 99% | NCI/ADR-RES ovarian 100% | T-47D breast 99.8% | BT-549 breast 107% | MDA-MB-435 melanoma 105% | SW-620 colon 102% | MCF7 breast; 10 µM unless noted 113% | HCT-116 colon 102% | HCC-2998 colon 101% | KM12 colon 99.3%

Clc1ccc(-c2nc(-c3cccs3)no2)cc1
inactive: SR leukemia 101% | RPMI-8226 leukemia 95.3% | OVCAR-8 ovarian 101% | SK-OV-3 ovarian 99.2% | IGROV1 ovarian 77.1% | OVCAR-3 ovarian 103% | HS 578T breast 99.5% | NCI/ADR-RES ovarian 103% | T-47D breast 56.9% | BT-549 breast 102% | MDA-MB-435 melanoma 107% | SW-620 colon 91% | MCF7 breast; 10 µM unless noted 33.7% | HCT-116 colon 97.8% | HCC-2998 colon 102% | KM12 colon 103%

Cc1cc(O)c2cc3c(O)c(O)ccc3cc2c1
active: MCF7 breast; 100 µM 4.83% and -31.7%
inactive: SR leukemia 101% | RPMI-8226 leukemia 115% | OVCAR-5 ovarian 81.5% | SK-OV-3 ovarian 109% | IGROV1 ovarian 98.1% | OVCAR-3 ovarian 133% | HS 578T breast 110% | NCI/ADR-RES ovarian 109% | T-47D breast 104% | BT-549 breast 109% | MDA-MB-435 melanoma 123% | SW-620 colon 114% | MCF7 breast; 10 µM 139% | HCT-116 colon 102% | HCC-2998 colon 114% | KM12 colon 108%

Cc1cc(Nc2c3ccccc3nc3ccccc23)ccc1NS(C)(=O)=O
active: SR leukemia -6.9%
inactive: RPMI-8226 leukemia 31.2% | OVCAR-5 ovarian 27.5% | OVCAR-4 ovarian 48.1% | SK-OV-3 ovarian 43.5% | IGROV1 ovarian 25.5% | OVCAR-3 ovarian 46.6% | HS 578T breast 52.4% | NCI/ADR-RES ovarian 57.7% | T-47D breast 45% | BT-549 breast 78.7% | MDA-MB-435 melanoma 36.8% | SW-620 colon 21.8% | MCF7 breast; 10 µM unless noted 27.4% | HCT-116 colon 13.7% | HCC-2998 colon 50.8% | KM12 colon 40.5%

CN(C)c1ccc(C2(Cl)c3ccccc3N(C)c3ccccc32)cc1
active: HCT-116 colon 5.46%
inactive: SR leukemia 25.4% | RPMI-8226 leukemia 21.1% | OVCAR-5 ovarian 91.7% | OVCAR-4 ovarian 59.5% | SK-OV-3 ovarian 77.6% | IGROV1 ovarian 46.5% | OVCAR-3 ovarian 35.8% | HS 578T breast 71.7% | NCI/ADR-RES ovarian 94.6% | BT-549 breast 71.9% | MDA-MB-435 melanoma 46.7% | SW-620 colon 21.6% | MCF7 breast; 10 µM unless noted 50.4% | HCC-2998 colon 77.4% | KM12 colon 36.7%
